Each molecule was assayed on HCC1569 (assay: H1.0 immunofluorescence intensity relative to DMSO (% of DMSO); higher = stronger H1.0 induction, active = 140 or more). Details: concentration: 10 µM; 24 h.
How it was run: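 After 24 h at 37 °C with compounds at 10 µM, in triplicate, HCC1569 and TDF cells were fixed with 3.7% formaldehyde. Immunostaining used a rabbit anti-H1.0 antibody and an AlexaFluor 647 secondary, with DAPI, and six fields per well were imaged at ×10. H1.0 nuclear intensity or cell number is presented as percent of the plate control, from the median of replicates, with HCC1569 values smoothed for positional effects.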
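Note: TDF is a line of transformed human dermal fibroblasts of mesenchymal origin.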

H1.0 immunofluorescence intensity, inactive:
Cc1cn2cc(C(=O)N(C)CCO)cc(N[C@@H]3CCOc4cccc(C)c43)c2n1 106
COc1cc2c(c(OC)c1OC)-c1c(cc(OC)c(OC)c1OC)CC(C)C(C)C2 (stereo not drawn) [R(+)-Schisandrin A] 94.9
CON(C)C(=O)[C@H](O)[C@H](Cc1ccccc1)NC(=O)c1cc2cc(Cl)ccc2[nH]1 103
Nc1ccc(S(=O)(=O)Nc2ccnn2-c2ccccc2)cc1 [Sulfaphenazole] 106

Source: the supplement of paper PMC7156485
